# According to PubChem BioAssay (NCATS):
# “And” between values parts separate entries of the source, which are not always exact repeats. Equal entries are not always repeated. Inconclusive results are not listed. Entries that show only a call come without a potency. Some structures have more than one record in an assay (separate samples or runs), and their calls can disagree. The source made the active and inactive calls. Calls come from the whole dose curve; as a rule, active = well fitted curve in the direction sought with a large enough effect; inconclusive = small, poorly fitted or top-dose-only effect, or another doubt; inactive = no such curve, though single readings can be large; an effect the other way counts as inactive or inconclusive. Non-standard residues stand in square brackets, D forms with d. Residues, ends and D or L forms follow the SMILES beside them. Peptide text beside a SMILES is read from it. *: point of attachment. Sta = CC(C)C[C@H](N)[C@@H](O)CC(=O)O; Isovaleryl = CC(C)CC(=O)*
# Tests used:
# [1] = tested on: MKL-1; experiment: qHTS assay to identify novel small-molecules to repurpose for Merkel cell carcinoma treatment (AID 1296009); settings: MCC and control cell lines, CellTiter-Glo viability, 72 h; series mostly up to 46 µM; note: nearly all actives have a fitted effect of over 60% in size
# Method in brief: (§1)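 Cells exposed to NPC (8-point) and MIPE (11-point) compound dilutions for 72 hr at 37 degree celsius; viability read by CellTiter-Glo luminescence, normalized to no-cell and DMSO in-plate controls.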
# [2] = tested on: MKL-2; experiment: as above; settings: MCC and control cell lines, CellTiter-Glo viability, 72 h; series mostly up to 46 µM
# Method in brief: as §1
# [3] = tested on: NIH3T3; experiment: as above; settings: MCC and control cell lines, CellTiter-Glo viability, 72 h; at 44.8 µM (top of the series) unless noted
# Method in brief: as §1
# [4] = tested on: UISO; experiment: as above; settings: MCC and control cell lines, CellTiter-Glo viability, 72 h; series mostly up to 46 µM
# Method in brief: as §1
# [5] = tested on: WaGa; experiment: as above; settings: MCC and control cell lines, CellTiter-Glo viability, 72 h; series mostly up to 46 µM
# Method in brief: as §1
# [6] = tested on: C33A; experiment: Primary qHTS to identify gynecologic anti-cancer compounds using libraries of approved drugs and bioactive compounds (AID 1345084); settings: Gynecologic cancer cell panel viability, ATPlite luminescence, 48 h; series mostly up to 57.5 µM; note: nearly all actives have a fitted effect of over 55% in size
# Method in brief: (§2)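 Cytotoxicity screen measuring ATP content by luciferase luminescence. Each compound is applied at five concentrations for 48 h at 37 C with 5% CO2.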
# [7] = tested on: CASKI; experiment: as above; settings: Gynecologic cancer cell panel viability, ATPlite luminescence, 48 h; series mostly up to 57.5 µM
# Method in brief: as §2
# [8] = tested on: Es-2; experiment: as above; settings: Gynecologic cancer cell panel viability, ATPlite luminescence, 48 h; series mostly up to 57.5 µM
# Method in brief: as §2
# [9] = tested on: HeLa; experiment: as above; settings: Gynecologic cancer cell panel viability, ATPlite luminescence, 48 h; series mostly up to 57.5 µM
# Method in brief: as §2
# [10] = tested on: CAOV3; experiment: as above; settings: Gynecologic cancer cell panel viability, ATPlite luminescence, 48 h; series mostly up to 57.5 µM
# Method in brief: as §2
# Potency is the fitted concentration of half-maximal effect.
SMILES,Potency [1],Potency [2],outcome [3],Potency [4],Potency [5],Potency [6],Potency [7],Potency [8],Potency [9],Potency [10]
CN(C)c1ccc(O)c2c1C[C@H]1C[C@H]3[C@H](N(C)C)C(=O)C(C(N)=O)=C(O)[C@@]3(O)C(=O)C1=C2O,inactive,inactive,inactive,inactive,inactive and 18.8 µM (active),inactive,inactive,inactive,inactive,–
C[C@@H](c1ncncc1F)[C@](O)(Cn1cncn1)c1ccc(F)cc1F,inactive,inactive,–,inactive,inactive,–,–,–,–,–
Cc1cccc(CN2CCN(C(c3ccccc3)c3ccc(Cl)cc3)CC2)c1 (stereo not drawn),inactive,inactive,–,inactive,inactive,inactive,inactive,inactive,inactive,inactive
CC1(C)C(=O)N(CCN2CCC(C(=O)c3ccc(F)cc3)CC2)c2ccccc21,inactive,inactive,–,inactive,inactive,–,–,–,–,–
Cc1ncc([N+](=O)[O-])n1CC(C)O (stereo not drawn),inactive,inactive,inactive,inactive,inactive,inactive,inactive,inactive,inactive,–
CS(=O)(=O)OCCCCOS(C)(=O)=O,inactive,inactive,–,inactive,inactive,inactive,inactive,inactive,inactive,inactive
Clc1ccc(C(Cn2ccnc2)OCc2c(Cl)cccc2Cl)c(Cl)c1 (stereo not drawn),inactive,inactive,inactive,–,23.7 µM (active) and inactive,inactive,inactive,inactive,inactive,inactive
CCN(CC)CCOc1ccc(Nc2ncc3cc(-c4c(Cl)cccc4Cl)c(=O)n(C)c3n2)cc1,1.32 µM (active),5.26 µM (active),–,5.26 µM (active),2.96 µM (active),–,–,–,–,–
CN(C)C(=O)COC(=O)Cc1ccc(OC(=O)c2ccc(N=C(N)N)cc2)cc1,inactive,inactive,inactive,inactive,inactive,inactive,inactive,inactive,inactive,–
N=C(N=C(N)N)N1CCOCC1,inactive,inactive,–,inactive,inactive,inactive,inactive,inactive,inactive,inactive
CC(C)[C@H](N)C(=O)OCCOCn1cnc2c(=O)[nH]c(N)nc21,inactive,inactive,inactive,inactive,inactive,inactive,inactive,inactive,inactive,–
Clc1ccc2c(N3CCN(CCCN4CCN(c5ccnc6cc(Cl)ccc56)CC4)CC3)ccnc2c1,inactive,inactive,–,inactive,inactive,–,–,–,–,–
Cc1cc2c(s1)Nc1ccccc1N=C2N1CCN(C)CC1,inactive,inactive,inactive,inactive,inactive,inactive,inactive,inactive,inactive,–
Cc1ccc(NC(=O)c2ccc(CN3CCN(C)CC3)cc2)cc1Nc1nccc(-c2cccnc2)n1,inactive,inactive,inactive,inactive,inactive,inactive,inactive,–,inactive,–
O=C1c2c(O)cc(O)cc2OC(c2ccc(O)c(O)c2)C1O (stereo not drawn),inactive,inactive,–,inactive,inactive,–,–,–,–,–
CN(C)CCc1c[nH]c2ccc(Cn3cncn3)cc12,inactive,inactive,–,inactive,inactive,–,–,–,–,–
O=P(O)(O)C(O)(Cn1ccnc1)P(=O)(O)O,inactive,inactive,–,inactive,inactive,–,–,–,–,–
Cc1cc2cc3c(C)cc(=O)oc3c(C)c2o1,inactive,inactive,inactive,inactive,inactive and 4.69 µM (active),inactive,inactive,inactive,inactive,–
Cc1cccc(-c2[nH]ncc2-c2ccc3ncccc3n2)n1,inactive,inactive,–,inactive,–,–,–,–,–,–
COC(=O)C1=C(C)NC(C)=C(C(=O)OCCCN2CCC(c3ccccc3)(c3ccccc3)CC2)C1c1cccc([N+](=O)[O-])c1 (stereo not drawn),inactive and 23.7 µM (active),inactive and 11.9 µM (active),inactive,inactive and 18.8 µM (active),inactive,–,–,–,inactive,–
S=c1nc[nH]c2nc[nH]c12,inactive,inactive,–,4.18 µM (active),1.19 µM (active) and 2.96 µM (active),10 µM (active),2.51 µM (active),5.62 µM (active),5.62 µM (active),inactive
Cc1cccc(C#Cc2ccccc2)n1,inactive,inactive,–,inactive,inactive,–,–,–,–,–
Cc1cc(O)c2c(c1)C(=O)c1cc(O)cc(O)c1C2=O,inactive,inactive,–,inactive,inactive,–,–,–,–,–
CCC1=C(C)CN(C(=O)NCCc2ccc(S(=O)(=O)NC(=O)NC3CCC(C)CC3)cc2)C1=O (stereo not drawn),inactive,inactive,inactive,inactive,inactive,inactive,inactive,inactive,inactive,–
O=C(CCc1ccc(O)cc1)c1c(O)cc(O)cc1O,9.35 µM (active),4.69 µM (active),inactive,–,5.9 µM (active),–,–,–,–,–

SMILES,Potency [1],Potency [2],outcome [3],Potency [4],Potency [5],Potency [6],Potency [7],Potency [8],Potency [9],Potency [10]
CCOc1cc(CC(=O)N[C@@H](CC(C)C)c2ccccc2N2CCCCC2)ccc1C(=O)O,inactive,inactive,–,inactive,inactive,–,–,–,–,–
CCCc1cc(=O)[nH]c(=S)[nH]1,inactive,inactive,inactive; activator,inactive,inactive and 18.7 µM (active),inactive,inactive,inactive,inactive,–
O=c1c(O)c(-c2ccc(O)cc2O)oc2cc(O)cc(O)c12,inactive,inactive,–,inactive,inactive,–,–,–,–,–
O=c1oc2cc(O)ccc2s1,inactive,inactive,–,inactive,inactive,–,–,–,–,–
C[C@@H](N)C1CCC(C(=O)Nc2ccncc2)CC1 (stereo partly drawn),inactive,inactive,–,inactive,inactive,–,–,–,–,–
Cc1c(C(=O)NN2CCCCC2)nn(-c2ccc(Cl)cc2Cl)c1-c1ccc(Cl)cc1,inactive,inactive,inactive,–,inactive,inactive,inactive,inactive,inactive,–
COc1ccc(C2(C#N)CCC(C(=O)O)CC2)cc1OC1CCCC1 (stereo not drawn),inactive,inactive,–,inactive,inactive,inactive,inactive,inactive,inactive,inactive
Cc1cc(=O)oc2cc(O)ccc12,inactive,inactive,–,inactive,inactive,inactive,inactive,inactive,inactive,–
NS(=O)(=O)c1cc(C(=O)O)c(NCc2ccco2)cc1Cl,inactive,inactive,–,inactive,inactive,inactive,inactive,inactive,inactive,–
CC1Cc2ccccc2N1NC(=O)c1ccc(Cl)c(S(N)(=O)=O)c1 (stereo not drawn),inactive,inactive,–,inactive,inactive,inactive,inactive,inactive,inactive,inactive
CC(C)c1ccc2oc3nc(N)c(C(=O)O)cc3c(=O)c2c1,inactive,inactive,–,inactive,inactive,8.91 µM (active),4.47 µM (active),7.08 µM (active),7.94 µM (active),6.31 µM (active)
CC(C)CC(=O)N[C@H](C(=O)N[C@H](C(=O)N[C@@H](CC(C)C)[C@@H](O)CC(=O)N[C@@H](C)C(=O)N[C@@H](CC(C)C)[C@@H](O)CC(=O)O)C(C)C)C(C)C (Isovaleryl-VV[Sta]A[Sta]-OH),inactive,inactive,–,inactive,inactive,inactive,inactive,inactive,inactive,inactive
COc1cc2c(N3CCN(C(=O)Nc4ccc(OC(C)C)cc4)CC3)ncnc2cc1OCCCN1CCCCC1,inactive,inactive,–,inactive,inactive,inactive,inactive,inactive,inactive,–
CN(C)c1ccc2nc3ccc(=[N+](C)C)cc-3sc2c1,2.35 µM (active) and 841 nM (active),4.69 µM (active) and 2.66 µM (active),–,3.32 µM (active) and 2.37 µM (active),1.87 µM (active) and 1.19 µM (active),1.12 µM (active),7.08 µM (active),1.78 µM (active),–,–
O=C(O)c1cccc(-c2noc(-c3ccccc3F)n2)c1,inactive,inactive,–,inactive,inactive,11.2 µM (active) and 12.6 µM (active),11.2 µM (active) and 14.1 µM (active),3.16 µM (active) and 6.31 µM (active),7.08 µM (active) and 10 µM (active),10 µM (active) and 11.2 µM (active)
Cc1cc(C2CCCCC2)n(O)c(=O)c1,2.11 µM (active) and 10.5 µM (active),1.88 µM (active) and 11.8 µM (active),–,2.66 µM (active) and 13.2 µM (active),1.88 µM (active) and 11.8 µM (active),15.8 µM (active),inactive,14.1 µM (active),inactive,15.8 µM (active)
O=C(NCC1CCCCN1)c1cc(OCC(F)(F)F)ccc1OCC(F)(F)F (stereo not drawn),inactive,inactive,–,inactive,inactive,inactive,inactive,inactive,inactive,inactive
CC1(C)NC(=O)N(c2ccc([N+](=O)[O-])c(C(F)(F)F)c2)C1=O,inactive,inactive,–,inactive,inactive,inactive,inactive,inactive,inactive,–
COC(=O)N[C@H](C(=O)N[C@@H](Cc1ccccc1)[C@@H](O)CN(Cc1ccc(-c2ccccn2)cc1)NC(=O)[C@@H](NC(=O)OC)C(C)(C)C)C(C)(C)C,inactive,inactive,–,inactive,inactive,inactive,inactive,inactive,inactive,inactive
NC(=O)Cc1cccc(C(=O)c2ccccc2)c1N,inactive,inactive,–,inactive,inactive,inactive,inactive,inactive,inactive,inactive
Nc1ncn([C@H]2C[C@H](O)[C@@H](CO)O2)c(=O)n1,inactive,inactive,–,inactive,inactive,inactive,inactive,inactive,inactive,–
COc1c(O)cc2c(c1O)[C@@H]1O[C@H](CO)[C@@H](O)[C@H](O)[C@H]1OC2=O,inactive,inactive,–,inactive,inactive,–,inactive,inactive,inactive,inactive
COC(=O)[C@H](Cc1ccccc1)NC(=O)[C@@H](N)CC(=O)O (H-Asp-Phe-OMe),inactive,inactive,–,inactive,inactive,inactive,inactive,inactive,inactive,–
Cc1ccc(Nc2nccc(N(C)c3ccc4c(C)n(C)nc4c3)n2)cc1S(N)(=O)=O,inactive,inactive,–,inactive,inactive,inactive,inactive,inactive,–,–
Cc1nccn1CC1CCc2c(c3ccccc3n2C)C1=O (stereo not drawn),inactive,inactive,–,inactive,inactive,inactive,inactive,inactive,inactive,inactive
